# Results: ChEMBL document CHEMBL4513216, “Probing the Open Global Health Chemical Diversity Library for Multistage-Active Starting Points for Next-Generation Antimalarials” (ACS Infect Dis, 2020)
# Among all 69,000 compounds or so, about 8,600 (12%) showed an effect of 50% or more. The entries come from a sample that favours strong results as a whole.
# Tested on: Plasmodium berghei
# Assay: Screen against P. berghei liver stage (PbLuc), transformed with Luciferase, at 10uM
# Type: functional, HepG2
# Settings: tested at 10 uM
row,Structure (SMILES),INHIBITION [%]
1,CC(C)c1nc(CN2CCC(CO)CC2)cs1,23.4
2,CCOCC1CN(C(=O)c2cc(C)oc2C)Cc2c1cnn2C (configuration not stated),36.2
3,O=C(c1ccsc1)N1CCC(c2nnc(C3CC3)o2)CC1,14.3
4,CC(=O)N1CCC(CCc2ccnc(Nc3ccccn3)c2)CC1,40.65
5,O=C1CCCN1Cc1nnc2n1CCCN(C(=O)c1ccc[nH]1)C2,53
6,CN(C)c1nccc(N(C)Cc2nc3ccccc3n2C)n1,55.5
7,CC(C)Nc1nc2c(c(NC3CC3)n1)CCN(C(=O)C1CCOC1)CC2 (configuration not stated),34.3
8,CCN1CCN(C(=O)NCc2cccnc2-n2cccn2)CC1,33.8
9,O=C1CC2(CCN(C(=O)c3cccc(Cl)c3)CC2)CN1,55.7
10,CNC(=O)c1cc2c(nc1NCC(C)C)CCN(S(=O)(=O)C1CC1)CC2,-6.75
11,Cc1n[nH]c(C)c1CCCN(C)Cc1c[nH]nc1-c1ccc(F)cc1,40.2
12,CC(C)N(CCNC(=O)c1ccc(S(=O)(=O)NC2CC2)cc1)C(C)C,19.2
13,N#Cc1cccc(S(=O)(=O)N2CCCCC2CCN2CCCC2=O)c1 (configuration not stated),20.1
14,CCCN1CCCN(C(=O)Nc2ccc3c(c2)OCO3)CC1,-42.1
15,Cc1cc(C)cc(NC(=O)N(CCC#N)CCCN(C)C)c1,52.6
16,CC(C)c1nnc2n1CCN(Cc1nc(-c3ccoc3)no1)C2,17.45
17,Cc1ccc(-c2nc(CN3CCCC3Cn3cc(C)cn3)no2)cc1 (configuration not stated),51.3
18,COc1ccc(N2CCN(C(=O)CCn3nnnc3C)CC2(C)C)cc1,-34.8
19,O=C(O)c1ccnc(SCc2ccccc2)c1,13.5

row,Structure (SMILES),INHIBITION [%]
1,Cc1cc(CN2CCC(C3CCN(CCc4ccccc4)CC3)C2)[nH]n1 (configuration not stated),9.63
2,CCc1n[nH]c(C2CN(Cc3nnc(C4CC4)n3C)CCO2)n1 (configuration not stated),-17.5
3,CN(C)C(=O)c1noc2c1CN(C(=O)CCCN1CCCCC1)CC2,41.5
4,Cc1nc2cc(C3CCN(Cc4ccccc4F)C3)nn2c(O)c1C (configuration not stated),61.7
5,CCOCCCNC(=O)CCSCc1csc(C)n1,63.8
6,CCOCc1nc2c(c(NC(CC)c3ccnn3C)n1)CCNCC2 (configuration not stated),40.6
7,CC(c1ccccc1)N(C)C(=O)CN1CCCc2cc(F)cc(F)c21 (configuration not stated),76.1
8,O=C(c1cnccn1)N1C[C@@H]2C[C@@H](c3nc(C4CC4)cs3)O[C@@H]2C1,10.7
9,O=S(=O)(NCC(O)c1ccc2c(c1)CCO2)c1ccccc1F (configuration not stated),50.5
10,CCCN1CCC=C(C2c3nc[nH]c3CCN2C(=O)c2ccco2)C1 (configuration not stated),25.1
11,Cc1cc(C)n(C2CN(CC(=O)N(C)Cc3cnn(C)c3)C2)n1,32.9
12,COc1ccc2cc(C(=O)N3CC[C@H](CO)[C@H](O)C3)n(C)c2c1,27.6
13,Cc1ncc2c(n1)C1(CCN(C(=O)C3CC3)CC1)OCC2,7.15
14,Cc1nn(-c2ncnc3[nH]cnc23)c2c1C(C(C)(C)C)CC(=O)N2 (configuration not stated),-4.35
15,O=S(=O)(c1cccs1)N1CC[C@H]2[C@H]1CCN2c1ncccn1,-27
16,O=C(Cc1ccsc1)N1C[C@@H]2C[C@@H](c3nnc(C4CC4)o3)O[C@@H]2C1,61.8
17,CNC(=O)C1CN(c2ccnc(C)n2)CCN(C2CCOCC2)C1 (configuration not stated),23
18,COCc1nc(NC(C)Cc2cc(C)n[nH]2)c2cnn(C)c2n1 (configuration not stated),25.4
19,COc1ccccc1-c1ccnc2nc(N3CCCCC3)[nH]c(=O)c12,23.4

row,Structure (SMILES),INHIBITION [%]
1,Cc1cc(C)n(-c2cncc(NCCNC(=O)C3CCCC3)n2)n1,45.2
2,CCOC1Sc2nnc(C)n2N=C1c1ccc(Cl)cc1 (configuration not stated),31.8
3,CN(C)CCN(C)C(=O)c1cn(CC2CCCCC2)nn1,-9.54
4,CCc1nc(C)c(CNC(=O)CCCN2CCCCC2)s1,9.87
5,CN(C)c1cccc(C(=O)Nc2ccn(CCc3ccncc3)n2)c1,40.7
6,CC1CCN(C(=O)c2cc(NC(=O)c3ccccc3)n(C)n2)CC1,26.4
7,Cc1cnn(CC2CCCN2C(=O)c2cccc3[nH]ncc23)c1 (configuration not stated),24.5
8,O=C(c1cnccn1)N1C[C@@H]2CCN(c3cccnc3)C[C@@H]2C1,41.6
9,Cc1cncc(CN2CC[C@@](O)(CNC(=O)c3c[nH]cn3)[C@H](O)C2)c1,32.7
10,Cc1cccnc1C(=O)N1C[C@@H]2CC[C@H](Oc3cccc(F)c3)[C@@H]2C1,20.8
11,Cc1cc(S(=O)(=O)NCC[S+](C)[O-])c(F)cc1F (configuration not stated),37.6
12,Cc1nc(CN(C)C2CCN(Cc3c(C)noc3C)C2)no1 (configuration not stated),21.5
13,CCC(C)(CC(=O)O)NC(=O)Cc1ccccc1F (configuration not stated),64.2
14,Cc1nc(N)cc(NCc2csc(N(C)C)n2)n1,-84.1
15,O=C(c1cscn1)N1CCC2(CN(Cc3ccsc3)C2)C1,45.2
16,O=C(NCCN1CCCCC1)c1ccn(-c2ccc(F)cc2)n1,-2.53
17,CCCc1ccc(CN2CCC3(CCC(=O)N(C)CC3)CC2)o1,21.2
18,CNCC[C@H]1CC(C)(C)Oc2ccc(OC)cc21,42.6
19,Cc1nn(C)cc1S(=O)(=O)NC1(CN2CCOCC2)CCCCC1,28
